19 molecules from PubChem BioAssay (EPA / NIEHS) can be followed below.

Inconclusive results are not listed. Activity calls are given as the source filed them. How the source made its calls: active means hit-call score of the fitted dose curve at least 0.9, where 1 is the maximum; inconclusive means response in the unintended direction; inactive means score below 0.9.

The target of test [1] is human Protein Tyrosine Phosphatase Non-receptor Type 9 (PTPN9), PTPN9 (gene 5780) (UniProt P43378). In words: NVS_ENZ_hPTPN9: NovaScreen (NVS) Enzymatic Assay for human Protein Tyrosine Phosphatase Non-receptor Type 9 (PTPN9) (AID 2283209). In outline:
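Sf9-expressed enzyme in a cell-free assay, fluorescence read 1.33 h after dosing with mobility-shift separation of substrate and product. Tested at 25 uM in duplicate, then up to 50 uM; signal loss versus DMSO.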

Test [2] concerns the target human SRC Proto-Oncogene, Non-receptor Tyrosine Kinase (SRC), SRC (gene 6714) (UniProt P12931). In words: NVS_ENZ_hSRC: NovaScreen (NVS) Enzymatic Assay for human SRC Proto-Oncogene, Non-receptor Tyrosine Kinase (SRC) (AID 2283223). In outline: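 Cell-free kinase activity assay with fluorescent substrate, product separated by electrophoretic mobility shift, read 1 h after dosing. Duplicate single point at 25 uM, then concentration-response up to 50 uM; loss of signal versus DMSO.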

In test [3] the target is human Tropomyosin Receptor Kinase A (TRKA), NTRK1 (gene 4914) (UniProt P04629). Nature of the test: NVS_ENZ_hTrkA: NovaScreen (NVS) Enzymatic Assay for human Tropomyosin Receptor Kinase A (TRKA) (AID 2283224). In outline: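 Recombinant human TrkA activity read after 1 h by fluorescence with electrophoretic mobility shift separating substrate and product. Primary screen in duplicate at 25 uM; actives were rerun in concentration-response up to 50 uM. Loss of signal versus DMSO.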

Test [4] concerns the target human Tyrosine Protein Kinase Receptor Tie-2 (Tie2), TEK (gene 7010) (UniProt Q02763). In words: NVS_ENZ_hTie2: NovaScreen (NVS) Enzymatic Assay for human Tyrosine Protein Kinase Receptor Tie-2 (Tie2) (AID 2283225). An outline of the steps: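 Recombinant human Tie2 kinase activity was read cell-free by fluorescence with electrophoretic mobility shift, 1 hour after dosing. The screen used 25 uM in duplicate, then concentration-response up to 50 uM. Signal loss was scored against DMSO.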

Test [5] addresses human Vascular Endothelial Growth Factor Receptor 3 (VEGFR3), FLT4 (gene 2324) (UniProt P35916). In words: NVS_ENZ_hVEGFR3: NovaScreen (NVS) Enzymatic Assay for human Vascular Endothelial Growth Factor Receptor 3 (VEGFR3) (AID 2283229). In outline: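 Cell-free recombinant VEGFR3 kinase reaction with fluorescent substrate, read 1 h after dosing by electrophoretic mobility shift separation of substrate and product. Single-concentration duplicate screen at 25 uM, then concentration-response up to 50 uM; loss of activity versus DMSO.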

The target in test [6] is human Vascular Endothelial Growth Factor Receptor 2 (VEGFR2), KDR (gene 3791) (UniProt P35968). In words: NVS_ENZ_hVEGFR2: NovaScreen (NVS) Enzymatic Assay for human Vascular Endothelial Growth Factor Receptor 2 (VEGFR2) (AID 2283230). An outline of the steps:
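Cell-free recombinant VEGFR2 kinase, fluorescent substrate with electrophoretic mobility-shift separation; read 1 h after dosing. Screened at 25 uM in duplicate, hits to concentration-response up to 50 uM; loss-of-signal versus DMSO.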

The target in test [7] is sheep Cyclooxygenase-2 (Cox2), PTGS2 (gene 443460) (UniProt P79208). Nature of the test: NVS_ENZ_oCOX2: NovaScreen (NVS) Enzymatic Assay for sheep Cyclooxygenase-2 (Cox2) (AID 2283231). An outline of the steps: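 Ovine placental enzyme, cell-free; chemical added, 0.66 h, absorbance (colorimetric). Screen 25 uM in duplicate; ≥threshold hits titrated, top 50 uM. Inhibition = signal loss vs DMSO.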

For test [8], the target named is human Protein Tyrosine Phosphatase Receptor Type F (PTPRF), PTPRF (gene 5792) (UniProt P10586). Nature of the test: NVS_ENZ_hPTPRF: NovaScreen (NVS) Enzymatic Assay for human Protein Tyrosine Phosphatase Receptor Type F (PTPRF) (AID 2283213). An outline of the steps: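 Cell-free fluorescence enzyme assay with recombinant protein and substrate; product separated by electrophoretic mobility shift. Read 1 h after dosing, single 25 uM duplicate screen, then concentration-response up to 50 uM; loss of signal vs DMSO.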

Test [9] addresses human Protein Tyrosine Phosphatase Non-receptor Type 6 (PTPN6), PTPN6 (gene 5777) (UniProt P29350). In words: NVS_ENZ_hPTPN6: NovaScreen (NVS) Enzymatic Assay for human Protein Tyrosine Phosphatase Non-receptor Type 6 (PTPN6) (AID 2283210). An outline of the steps:
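Cell-free assay with recombinant PTPN6 expressed in SF9 cells, fluorescent substrate, product separated from substrate by electrophoretic mobility shift; read 1.33 hours after dosing. Primary screen in duplicate at 25 uM, actives retested in concentration series; DMSO baseline.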

Test [10] concerns the target human Raf-1 Proto-Oncogene, serine/threonine Kinase (RAF1), RAF1 (gene 5894) (UniProt P04049). Nature of the test: NVS_ENZ_hRAF1: NovaScreen (NVS) Enzymatic Assay for human Raf-1 Proto-Oncogene, serine/threonine Kinase (RAF1) (AID 2283216). In outline:
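Cell-free recombinant kinase with specific fluorescent substrate, product separated by electrophoretic mobility shift; read 1 h after dosing. Primary screen at 25 uM in duplicate; hits then run in concentration-response up to 50 uM, fitted as loss of signal versus DMSO.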

Test [11] deals with human Sirtuin 2 (SIRT2), SIRT2 (gene 22933) (UniProt Q8IXJ6). In words: NVS_ENZ_hSIRT2: NovaScreen (NVS) Enzymatic Assay for human Sirtuin 2 (SIRT2) (AID 2283217). An outline of the steps:
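Cell-free recombinant human SIRT2, fluorescent substrate with product separated by electrophoretic mobility shift, 1 hr. Screened in duplicate at 25 uM; hits rerun singly in concentration-response up to 50 uM, relative to DMSO.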

Test [12] addresses rabbit Imidazoline 2 Central (I2C), CKB (gene 100009085) (UniProt P00567). In words: NVS_ENZ_rabI2C: NovaScreen (NVS) Enzymatic Assay for rabbit Imidazoline 2 Central (I2C) (AID 2283228). An outline of the steps: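 Rabbit brain membranes, cell-free; readout by filter-based scintillation counting 1.5 hours after dosing, loss of signal vs DMSO. Initial duplicate test at 25 uM, then concentration-response with 50 uM top concentration.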

For test [13], the target named is human Protein Tyrosine Phosphatase Receptor Type M (PTPRM), PTPRM (gene 5797) (UniProt P28827). Nature of the test: NVS_ENZ_hPTPRM: NovaScreen (NVS) Enzymatic Assay for human Protein Tyrosine Phosphatase Receptor Type M (PTPRM) (AID 2283215). In outline:
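Cell-free recombinant PTPRM with fluorogenic substrate; product separated from substrate by electrophoretic mobility shift and read by fluorescence, 1.33 h after dosing. Primary screen single concentration (25 uM) in duplicate; actives retested in concentration series; loss of signal versus DMSO.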

Test [14] has as its target human Vascular Endothelial Growth Factor Receptor 1 (VEGFR1), FLT1 (gene 2321) (UniProt P17948). In words: NVS_ENZ_hVEGFR1: NovaScreen (NVS) Enzymatic Assay for human Vascular Endothelial Growth Factor Receptor 1 (VEGFR1) (AID 2283226). In outline:
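Cell-free assay of recombinant human VEGFR1 kinase with substrate, measured 1 h after dosing; fluorescence with electrophoretic mobility-shift separation of substrate and product, referenced to DMSO; primary screen at 25 uM in duplicate, actives then run in concentration series.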

In test [15] the target is human Sirtuin 3 (SIRT3), SIRT3 (gene 23410) (UniProt Q9NTG7). In words: NVS_ENZ_hSIRT3: NovaScreen (NVS) Enzymatic Assay for human Sirtuin 3 (SIRT3) (AID 2283222). An outline of the steps: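 Cell-free enzyme assay with recombinant protein and fluorescent substrate, product separated by electrophoretic mobility shift; read 1 hour after dosing. Screened in duplicate at 25 uM, then singleton concentration-response up to 50 uM; loss of signal versus DMSO.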

In test [16] the target is human Protein Tyrosine Phosphatase Receptor Type C (PTPRC), PTPRC (gene 5788) (UniProt P08575). Nature of the test: NVS_ENZ_hPTPRC: NovaScreen (NVS) Enzymatic Assay for human Protein Tyrosine Phosphatase Receptor Type C (PTPRC) (AID 2283212). In outline: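 Yeast-extracted human PTPRC used in a cell-free colorimetric enzyme activity read-out, 1 h after dosing. Primary screen in duplicate at 25 uM; actives rerun in concentration-response up to 50 uM, DMSO as baseline.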

The target in test [17] is human Sirtuin 1 (SIRT1), SIRT1 (gene 23411) (UniProt Q96EB6). In words: NVS_ENZ_hSIRT1: NovaScreen (NVS) Enzymatic Assay for human Sirtuin 1 (SIRT1) (AID 2283219). An outline of the steps:
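Cell-free recombinant SIRT1 with a fluorescent substrate; substrate and product separated by electrophoretic mobility shift and read by fluorescence intensity, 1 h after dosing. Primary screen at 25 uM in duplicate; hits re-run in concentration-response up to 50 uM, relative to DMSO.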

human Protein Tyrosine Phosphatase Non-receptor Type 6 (PTPN6), PTPN6 (gene 5777), sequence (P29350 whole entry, looked up): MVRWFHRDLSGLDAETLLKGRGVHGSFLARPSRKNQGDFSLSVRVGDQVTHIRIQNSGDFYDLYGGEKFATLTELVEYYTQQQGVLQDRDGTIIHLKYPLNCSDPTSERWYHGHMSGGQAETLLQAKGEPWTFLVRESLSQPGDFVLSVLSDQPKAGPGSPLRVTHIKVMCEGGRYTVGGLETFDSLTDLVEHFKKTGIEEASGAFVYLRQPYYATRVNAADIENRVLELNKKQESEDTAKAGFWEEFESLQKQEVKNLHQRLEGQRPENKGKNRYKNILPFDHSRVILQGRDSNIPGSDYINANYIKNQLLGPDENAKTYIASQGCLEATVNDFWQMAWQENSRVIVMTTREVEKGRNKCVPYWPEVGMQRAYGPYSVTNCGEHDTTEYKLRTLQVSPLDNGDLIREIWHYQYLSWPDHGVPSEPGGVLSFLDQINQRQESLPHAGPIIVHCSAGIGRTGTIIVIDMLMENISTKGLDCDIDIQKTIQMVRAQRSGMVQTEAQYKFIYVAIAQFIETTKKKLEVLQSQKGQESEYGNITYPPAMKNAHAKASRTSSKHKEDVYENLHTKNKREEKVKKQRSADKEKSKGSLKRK
sheep Cyclooxygenase-2 (Cox2), PTGS2 (gene 443460), sequence (P79208 whole entry, looked up): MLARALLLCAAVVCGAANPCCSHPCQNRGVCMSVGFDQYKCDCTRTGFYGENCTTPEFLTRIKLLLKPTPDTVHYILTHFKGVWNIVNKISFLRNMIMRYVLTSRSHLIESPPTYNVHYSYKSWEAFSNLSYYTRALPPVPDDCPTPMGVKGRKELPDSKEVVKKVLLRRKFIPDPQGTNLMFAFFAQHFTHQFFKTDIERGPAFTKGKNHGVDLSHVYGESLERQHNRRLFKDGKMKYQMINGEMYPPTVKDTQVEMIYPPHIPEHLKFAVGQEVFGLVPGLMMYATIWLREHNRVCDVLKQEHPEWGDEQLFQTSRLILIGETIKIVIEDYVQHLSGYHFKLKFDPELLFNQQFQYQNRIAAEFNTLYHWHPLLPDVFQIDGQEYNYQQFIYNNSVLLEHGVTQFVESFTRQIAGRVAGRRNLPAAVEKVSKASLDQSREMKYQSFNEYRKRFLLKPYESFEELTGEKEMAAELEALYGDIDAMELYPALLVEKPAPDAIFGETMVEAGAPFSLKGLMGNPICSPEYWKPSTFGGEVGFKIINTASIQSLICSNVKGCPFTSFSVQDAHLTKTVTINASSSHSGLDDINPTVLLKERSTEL
human Tyrosine Protein Kinase Receptor Tie-2 (Tie2), TEK (gene 7010), sequence (Q02763 whole entry, looked up): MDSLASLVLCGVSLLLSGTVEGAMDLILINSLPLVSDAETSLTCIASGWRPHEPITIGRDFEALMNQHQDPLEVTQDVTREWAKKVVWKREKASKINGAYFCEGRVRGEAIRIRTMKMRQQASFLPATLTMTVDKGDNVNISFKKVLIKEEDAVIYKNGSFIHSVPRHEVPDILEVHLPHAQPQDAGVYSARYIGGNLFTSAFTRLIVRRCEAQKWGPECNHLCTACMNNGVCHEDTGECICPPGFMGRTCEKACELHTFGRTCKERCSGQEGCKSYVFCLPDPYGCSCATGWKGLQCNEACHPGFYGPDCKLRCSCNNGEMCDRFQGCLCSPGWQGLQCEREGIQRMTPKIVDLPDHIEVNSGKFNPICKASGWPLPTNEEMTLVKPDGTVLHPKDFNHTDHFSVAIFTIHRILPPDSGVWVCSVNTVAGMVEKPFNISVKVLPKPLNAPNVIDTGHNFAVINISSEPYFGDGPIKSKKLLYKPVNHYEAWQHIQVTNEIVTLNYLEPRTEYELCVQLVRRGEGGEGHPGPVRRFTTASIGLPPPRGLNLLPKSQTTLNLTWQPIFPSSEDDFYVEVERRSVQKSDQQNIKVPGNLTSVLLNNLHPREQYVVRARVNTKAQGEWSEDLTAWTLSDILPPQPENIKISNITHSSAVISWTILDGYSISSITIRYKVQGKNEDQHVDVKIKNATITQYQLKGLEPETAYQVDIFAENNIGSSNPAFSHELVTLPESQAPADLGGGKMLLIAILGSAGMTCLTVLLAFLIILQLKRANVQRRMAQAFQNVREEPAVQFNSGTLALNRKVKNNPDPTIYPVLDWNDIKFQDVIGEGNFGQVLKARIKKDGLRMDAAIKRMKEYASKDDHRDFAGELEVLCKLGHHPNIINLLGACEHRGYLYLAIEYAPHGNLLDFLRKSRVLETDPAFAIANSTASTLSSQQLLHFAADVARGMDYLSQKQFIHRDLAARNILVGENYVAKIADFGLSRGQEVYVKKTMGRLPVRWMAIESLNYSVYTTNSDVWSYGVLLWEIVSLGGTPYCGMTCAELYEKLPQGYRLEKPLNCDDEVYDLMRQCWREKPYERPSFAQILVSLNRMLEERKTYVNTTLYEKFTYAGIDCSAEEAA
human Protein Tyrosine Phosphatase Non-receptor Type 9 (PTPN9), PTPN9 (gene 5780), sequence (P43378 whole entry, looked up): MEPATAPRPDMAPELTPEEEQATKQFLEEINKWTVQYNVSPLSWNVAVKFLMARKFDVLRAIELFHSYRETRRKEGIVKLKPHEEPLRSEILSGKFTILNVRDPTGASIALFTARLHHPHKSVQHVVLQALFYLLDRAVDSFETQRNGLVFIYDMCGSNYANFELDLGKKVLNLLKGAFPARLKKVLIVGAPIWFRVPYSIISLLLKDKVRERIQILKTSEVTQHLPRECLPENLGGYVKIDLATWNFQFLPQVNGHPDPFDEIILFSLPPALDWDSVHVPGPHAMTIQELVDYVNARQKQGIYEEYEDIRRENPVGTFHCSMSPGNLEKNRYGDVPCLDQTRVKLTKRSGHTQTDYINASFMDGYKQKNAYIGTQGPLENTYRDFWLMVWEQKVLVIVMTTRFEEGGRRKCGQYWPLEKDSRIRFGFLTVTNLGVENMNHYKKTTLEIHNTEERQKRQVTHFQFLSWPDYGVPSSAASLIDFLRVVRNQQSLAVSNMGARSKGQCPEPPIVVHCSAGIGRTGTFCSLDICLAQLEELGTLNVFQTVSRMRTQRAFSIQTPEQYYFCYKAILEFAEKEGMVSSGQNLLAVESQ
human Vascular Endothelial Growth Factor Receptor 2 (VEGFR2), KDR (gene 3791), sequence (P35968 whole entry, looked up): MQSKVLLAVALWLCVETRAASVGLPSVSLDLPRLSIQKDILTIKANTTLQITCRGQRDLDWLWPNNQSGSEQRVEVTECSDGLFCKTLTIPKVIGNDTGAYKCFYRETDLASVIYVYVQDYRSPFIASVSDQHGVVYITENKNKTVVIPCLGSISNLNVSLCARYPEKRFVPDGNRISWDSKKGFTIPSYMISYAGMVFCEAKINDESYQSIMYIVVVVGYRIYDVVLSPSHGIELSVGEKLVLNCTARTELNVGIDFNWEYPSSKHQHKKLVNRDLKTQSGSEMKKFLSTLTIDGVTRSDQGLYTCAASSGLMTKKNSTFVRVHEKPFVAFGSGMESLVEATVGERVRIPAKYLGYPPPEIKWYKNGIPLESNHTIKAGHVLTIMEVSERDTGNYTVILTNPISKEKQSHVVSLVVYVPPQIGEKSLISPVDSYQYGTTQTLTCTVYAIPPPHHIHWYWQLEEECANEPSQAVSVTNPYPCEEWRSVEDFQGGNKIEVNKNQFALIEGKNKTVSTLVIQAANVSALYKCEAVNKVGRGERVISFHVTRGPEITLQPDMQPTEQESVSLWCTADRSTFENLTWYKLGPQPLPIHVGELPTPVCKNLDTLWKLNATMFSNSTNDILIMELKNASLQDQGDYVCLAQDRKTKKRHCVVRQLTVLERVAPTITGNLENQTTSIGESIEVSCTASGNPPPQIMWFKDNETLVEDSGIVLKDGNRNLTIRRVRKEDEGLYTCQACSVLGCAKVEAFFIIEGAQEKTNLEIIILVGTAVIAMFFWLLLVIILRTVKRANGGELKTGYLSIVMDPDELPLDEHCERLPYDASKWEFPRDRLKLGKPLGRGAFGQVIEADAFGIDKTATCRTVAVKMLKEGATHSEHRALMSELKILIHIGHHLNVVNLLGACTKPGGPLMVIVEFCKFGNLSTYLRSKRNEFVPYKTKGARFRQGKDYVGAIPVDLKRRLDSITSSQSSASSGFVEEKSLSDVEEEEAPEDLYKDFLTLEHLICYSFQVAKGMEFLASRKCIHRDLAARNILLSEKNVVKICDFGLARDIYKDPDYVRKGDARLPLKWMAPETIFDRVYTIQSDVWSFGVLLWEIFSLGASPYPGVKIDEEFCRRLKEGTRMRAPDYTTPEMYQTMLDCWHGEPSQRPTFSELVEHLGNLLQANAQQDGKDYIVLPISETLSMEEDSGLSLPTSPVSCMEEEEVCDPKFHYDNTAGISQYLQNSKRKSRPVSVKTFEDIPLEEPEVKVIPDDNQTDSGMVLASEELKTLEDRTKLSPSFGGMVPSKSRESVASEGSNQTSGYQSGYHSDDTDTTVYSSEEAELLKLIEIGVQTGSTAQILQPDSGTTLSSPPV
human Raf-1 Proto-Oncogene, serine/threonine Kinase (RAF1), RAF1 (gene 5894), sequence (P04049 whole entry, looked up): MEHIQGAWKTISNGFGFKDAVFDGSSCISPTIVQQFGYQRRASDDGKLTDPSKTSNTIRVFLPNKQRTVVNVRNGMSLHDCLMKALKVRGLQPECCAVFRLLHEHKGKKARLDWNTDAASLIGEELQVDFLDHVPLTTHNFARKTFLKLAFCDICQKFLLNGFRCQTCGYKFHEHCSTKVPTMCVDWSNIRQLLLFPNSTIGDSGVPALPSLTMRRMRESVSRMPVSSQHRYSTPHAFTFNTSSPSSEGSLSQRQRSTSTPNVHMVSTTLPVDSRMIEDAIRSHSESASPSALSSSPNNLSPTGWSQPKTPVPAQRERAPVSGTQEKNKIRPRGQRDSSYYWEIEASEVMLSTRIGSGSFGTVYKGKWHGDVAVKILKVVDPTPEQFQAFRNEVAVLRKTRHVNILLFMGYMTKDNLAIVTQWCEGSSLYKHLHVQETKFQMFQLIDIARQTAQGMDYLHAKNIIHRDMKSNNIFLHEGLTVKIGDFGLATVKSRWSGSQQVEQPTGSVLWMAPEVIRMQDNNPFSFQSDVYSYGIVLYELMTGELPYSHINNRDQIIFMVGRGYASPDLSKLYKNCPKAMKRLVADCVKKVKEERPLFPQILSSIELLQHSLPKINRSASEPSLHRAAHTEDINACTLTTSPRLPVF

On to `CC1=C2C[C@H]3[C@@H](CC=C4C[C@@H](O)CC[C@@]43C)[C@@H]2CC[C@]12O[C@@H]1C[C@H](C)CN[C@H]1[C@H]2C`, for which the result in test [1], in test [2], in test [3], in test [4], in [5] and in [6] was inactive.

Consider `CCC(=O)O[C@H]1CC[C@H]2[C@@H]3CCC4=CC(=O)CC[C@]4(C)[C@H]3CC[C@]12C`, for which the result in [7] was inactive.

For `C=CC(N)=O`, the result in [8] was inactive.

With `Cc1cccc(C)c1N`, in test [7], the result was inactive.

With `ClC(Cl)=C(c1ccc(Cl)cc1)c1ccc(Cl)cc1`, the outcome in test [6] was inactive.

Turning to `Cc1cc(O)ccc1Cl`, the molecule was called inactive in test [1] and in test [9].

In the case of `Nn1cnnc1`, in test [9], the outcome was inactive.

With `Cc1cccc([N+](=O)[O-])c1`, the molecule was classed as inactive in test [10] and in test [11].

On to `CN(C)c1nc(=O)n(C2CCCCC2)c(=O)n1C`, for which the concentration at half-maximal activity (AC50) in [12] is 9.76 µM (active).

As to `N#Cc1ccc(N(CC(N)=O)CC(F)(F)F)cc1C(F)(F)F`, the concentration at half-maximal activity (AC50) in test [7] is 6.58 µM (active).

Take `CC(C)C(=O)OCC(C)(C)C(OC(=O)C(C)C)C(C)C` (centres undefined): the result in [13], in test [10] and in test [14] was inactive.

As for `CCCCCCCCCC[N+](C)(C)CCCCCCCCCC`, the AC50 in test [12] was 11.8 µM (active); in test [6], 26 µM (active).

With `CCCN(CCC)N=O`, the molecule was classed as inactive in [15], in test [3], in [4] and in test [6].

As to `O=C(O)C(F)(F)C(F)(F)C(F)(F)C(F)(F)C(F)(F)C(F)(F)C(F)(F)C(F)(F)C(F)(F)F`, in [16], the concentration at half-maximal activity (AC50) is 15.8 µM (active).

As to `C1CC2OC2CC1C1CO1` (centres undefined), the outcome in test [1] and in test [9] was inactive.

Turning to `CCC(C)c1cc([N+](=O)[O-])cc([N+](=O)[O-])c1O` (centres undefined), in test [16], the AC50 is 25 µM (active). Besides, the call in [6] was inactive.

For the molecule `O=S(=O)(O)C(F)(F)C(F)(F)C(F)(F)C(F)(F)C(F)(F)C(F)(F)F`, the call in test [8], in test [13], in test [17], in [4] and in [6] was inactive. The concentration at half-maximal activity (AC50) in test [11] was 11.4 µM (active).

Regarding `CCOC(=O)C(O)(c1ccc(Cl)cc1)c1ccc(Cl)cc1`, in test [6], the molecule was classed as inactive.

Consider `Cc1ccc(O)c(C)c1`, for which, in [7], the AC50 is 18.4 µM (active).

Usually AC50 stands for the concentration giving half of the maximal activity seen.
